An excerpt weighted towards active compounds, which were near 4.1% of everything screened.
DAX1 inh-1 – inhibitors of DAX1 repression of SF-1 activated StAR promoter. HEK293T StAR-luciferase reporter, SF-1/DAX-1 repression relief. inhibition, % at 6.8 µM. 370,000 compounds, 1.1% hits;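 active means inhibition above the mean over all tested compounds plus 3 SD, cut at about 3.6% in these data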;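 further: higher inhibition means more luminescence from relief of DAX-1 repression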
hcDAF12 agonist – H. contortus DAF-12 activation, primary screen; HEK293 hcDAF-12 lit1-tk-luc reporter, luminescence; 0% DMSO, 100% Δ7-dafachronic acid; activation, % at 6.8 µM; 370,000 compounds, 1.4% hits;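 active means activation above the mean of all tested compounds plus 3 SD, cut at about 5.5% in these data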
ssDAF-12 act – S. stercoralis DAF-12 activation, primary screen. HEK293 ssDAF-12/GRIP1 lit1-tk-luc reporter, luminescence; % of 3 µM dafachronic acid response. activation, % at 6.8 µM. 370,000 compounds, 1% hits;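 active means activation above the mean over all tested compounds plus 3 SD, cut at about 0.9% in these data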
hgDAF12 agonist – hgDAF-12 agonism, primary luciferase screen | activation, % at 6.8 µM | HEK293 GAL4-hgDAF12 UAS-luciferase reporter, agonist luminescence; normalized to butyrate control | 370,000 compounds, 1.8% hits | AID 687014;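 active means activation above a cutoff set at the mean of all screened compounds plus 3 SD, cut at about 10% in these data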
DAX1 inh-2 – inhibits human nuclear receptor DAX1; P51843; HEK293 Gal4-DAX1 luciferase reporter, luminescence; 340,000 compounds, 0.99% hits; inhibition, % at 6.75 µM; AID 504766;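 active means inhibition above the mean over all tested compounds plus 3 SD, cut at about 4.2% in these data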;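 further: inhibition shows as a rise in luminescence from relieved DAX1 repression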
Target sequence (P51843 207-470 limits assumed): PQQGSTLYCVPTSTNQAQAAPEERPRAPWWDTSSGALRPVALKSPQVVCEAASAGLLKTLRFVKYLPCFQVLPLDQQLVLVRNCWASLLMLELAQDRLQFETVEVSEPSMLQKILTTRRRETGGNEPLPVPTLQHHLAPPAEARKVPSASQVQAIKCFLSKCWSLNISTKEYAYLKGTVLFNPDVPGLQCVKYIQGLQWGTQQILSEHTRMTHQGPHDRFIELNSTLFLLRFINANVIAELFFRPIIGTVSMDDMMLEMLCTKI
Numbers stand for hits; i = inactive; nt = no result given.

SMILES | DAX1 inh-1 | hcDAF12 agonist | ssDAF-12 act | hgDAF12 agonist | DAX1 inh-2
COc1ccc2c(c1OC)C(=O)N(c1ccc(C)cc1)C2 | i | i | i | 11.7 | 6.2
N/C(=N\OC(=O)Cc1cccc2ccccc12)c1ccccn1 | i | 5.8 | i | i | i
O=C1/C(=C\c2ccc([N+](=O)[O-])cc2)CCc2ccccc21 | i | i | i | 11 | i
Cc1ccnc(NC(=O)c2cc3ccccc3oc2=O)c1 | i | i | i | 11 | i
CC(C)CNC(=O)C1(C)CCCN1C(=O)CCc1cccs1 (stereo unspecified) | i | i | i | i | nt
COC(=O)c1cc2c(c3c4cc(OC)ccc4n(S(=O)(=O)c4ccc(F)cc4)c13)C(=O)N(CC(C)C)C2 | i | i | i | i | nt
COc1ccc(-c2coc3cc(OC)cc(O)c3c2=O)cc1 | i | i | i | i | 5.0
COc1ccc(Cn2ccc3ccc(-c4ccc5ccn(Cc6cccc(F)c6)c5c4)cc32)cc1 | i | i | i | i | nt
Cc1ccc(-c2c(NC(=O)c3ccccc3)nc3ncccn23)cc1 | i | i | i | i | nt
COc1ccc(OC)c(S(=O)(=O)N2CCC(c3nc4ccccc4[nH]3)CC2)c1 | 4.1 | i | i | i | i
Cc1nc(N2CCOCC2)nc(N2CCC(C)CC2)c1[N+](=O)[O-] | i | i | i | i | i
Cc1ccccc1N1C(=O)C2C3C=CC(CC3)C2C1=O (stereo unspecified) | i | i | i | i | i
O=C(CCCl)NC1CCCCN(Cc2ccc(OC(F)(F)F)cc2)C1=O (stereo unspecified) | i | i | i | i | nt
COc1ccc(OC)c(NC(=O)C2(C)CCN2CCc2ccccc2)c1 (stereo unspecified) | i | i | i | i | nt
COc1cccc(=O)c2c(C)n(CC(=O)c3ccccc3)c(C)c12 | i | i | 1.5 | i | i
CCN(CC)CCCNC(=O)c1oc(=O)c2ccccc2c1-c1ccc(C)cc1 | i | i | i | i | nt
COC(=O)c1ccc(NC(=O)C(=O)c2c[nH]c3ccccc23)cc1 | i | 6.3 | 1.8 | i | i
Cc1c(Br)cccc1NC(=O)c1sccc1-n1cccc1 | i | i | i | i | i
O=C(CCS(=O)(=O)c1ccccc1)NCCS(=O)(=O)c1ccccc1 | i | i | i | i | i
Cc1ccc(-c2noc(-c3ccccc3C(=O)N3CCN(C)CC3)n2)cc1 | i | 6.6 | i | i | i
CCOC(=O)NC(=O)CSc1nc(C)cc(C)c1C#N | i | i | i | 12.6 | i
CCOc1ccc(NC(=O)c2[nH]c(C)c(C(C)=O)c2C)cc1 | i | i | i | i | i
Cc1oncc1-c1csc(-c2ccccc2)n1 | i | i | i | i | 5.3
COC(=O)c1sc(=S)n(-c2cc(F)ccc2F)c1N | i | i | i | i | 4.9
CSc1ccc(OC2(C)CCN(Cc3cc4ccccc4o3)C2)cc1 (stereo unspecified) | i | i | i | i | nt
SMILES | DAX1 inh-1 | hcDAF12 agonist | ssDAF-12 act | hgDAF12 agonist | DAX1 inh-2
CCC1(O)CCCC2C3CCC4CC(=O)CCC4(C)C3C(=O)CC21C (stereo unspecified) | i | i | i | i | i
Cc1ccc(C(=O)NC2CCCCN(Cc3cccc(Cl)c3)C2=O)c(C)c1 (stereo unspecified) | i | i | i | i | nt
O=C(c1cc(-c2ccc3c(c2)OCO3)on1)N1CCCCC1 | i | 5.8 | i | i | i
Cn1cc(Br)c(C(=O)N2CCc3ccccc32)n1 | i | 5.9 | i | i | i
O=C(/C=C/c1ccco1)NC1=NCCS1 | i | i | i | i | i
O=C(CC[C@H]1O[C@@H](n2cnc3c(NC(=O)c4ccccc4)ncnc32)[C@H](O)[C@@H]1O)NCCCN1CCCC1=O | i | i | i | i | nt
CCCCC(=O)Nc1cnc(NC(=O)c2cccs2)cc1C | i | i | i | 12 | i
COc1ccc(-c2coc3cc(OC)cc(OC)c3c2=O)cc1 | i | i | i | i | i
O=C(NCCc1ccc(F)cc1)c1cc2ccccc2oc1=O | i | i | i | i | 4.3
COC(=O)[C@]12C[C@H](CC(=O)NCCCCc3ccccc3)C(=O)N(CCc3ccc(OC)c(OC)c3)C1=C[C@H](C(C)C)O[C@@H]2C1CC1 | i | i | i | i | nt
CN(C)c1ccc(C=NNC(=S)Nc2ccc(F)cc2)cc1 | i | i | i | 11 | 5.0
Cc1ccc(-c2nnn3c2nc(NCCc2ccc(S(N)(=O)=O)cc2)c2ccccc23)cc1 | i | 5.7 | i | i | i
CC(C)=CC(=O)Nc1c(C)cc(C)cc1Cl | i | i | i | i | 4.6
COc1cccc(C(=O)Nc2cccc(NC(=O)c3cccs3)c2)c1 | i | i | i | i | i
CCN1CNC(=S)N(CCc2ccccc2)C1 | i | i | i | i | i
CCOc1ccc(OCCC(=O)Nc2ccccc2C(=O)NC2CC2)cc1 | i | i | i | i | i
CN(C)S(=O)(=O)c1ccc2c(c1)c(=O)c(C(=O)N1CCOCC1)cn2C | i | i | i | i | 5.9
NC(=O)C1CCN(c2ccnc(Cl)n2)CC1 | nt | i | i | i | nt
O=C1CCC(CNc2ccccc2)N1c1ccccc1 (stereo unspecified) | nt | i | i | i | nt
CNS(=O)(=O)c1cccc(C(=O)OCC(=O)Nc2ccc(OC)cc2[N+](=O)[O-])c1 | i | i | i | i | 4.3
COc1ccc(C(=O)NCC(=O)c2ccccc2)cc1 | i | i | i | 12.4 | i
Cc1cccc(NC(=O)COc2ccc(Br)cc2)n1 | i | i | i | i | i
O=C(NC1CCCCN(Cc2ccc(OC(F)(F)F)cc2)C1=O)c1cccc(C(F)(F)F)c1 (stereo unspecified) | i | i | i | i | nt
Cc1cc(N2CCC(C)CC2)n2ncc(-c3ccccc3)c2n1 | i | i | i | i | i
COc1cc(OC)cc(C(=O)N=c2sc3ccccc3n2C)c1 | i | i | i | 11 | i
SMILES | DAX1 inh-1 | hcDAF12 agonist | ssDAF-12 act | hgDAF12 agonist | DAX1 inh-2
CC(=Cc1ccccc1)C=C1SC(=S)N(CCCC(=O)Nc2ccc(C(=O)O)cc2)C1=O | 4.2 | i | i | i | nt
CCCN1CC23C=CC(O2)C(C(=O)O)C3C1=O (stereo unspecified) | i | i | i | i | 5.0
C=CCN1[C@H](C)COc2cccc(F)c2S1(=O)=O | i | i | i | i | nt
O=C(NNC(=O)C1CC=CCC1)c1cccc(Br)c1 (stereo unspecified) | i | i | i | i | 4.6
COc1cc(-c2cc3nc(NCc4cccs4)ccn3n2)cc(OC)c1OC | i | i | i | i | nt
COc1ccccc1C(=O)OCC(=O)N1CCC(Cc2ccccc2)CC1 | i | i | i | i | i
COc1cccc(/C=C2\SC(N)=NC2=O)c1OS(=O)(=O)c1ccccc1 | i | i | 1.1 | i | i
CCc1ccc(NC(=O)c2[nH]c(C)c(C(C)=O)c2C)cc1 | i | i | i | 13 | i
CC(=O)Nc1cc(C)ns1 | i | i | i | i | 4.3
C[C@H]1CN([C@@H](C)CO)C(=O)CCCn2nncc2CO[C@H]1CN(C)C(=O)NC1CCCCC1 | i | i | i | i | 5.1
Cc1ccccc1C(=O)NC1CCCCN(Cc2cccc(Cl)c2)C1=O (stereo unspecified) | i | i | 1.0 | i | nt

Assay outcomes: PubChem, The Scripps Research Institute Molecular Screening Center
